Inconclusive results are not listed. Activity calls are given as the source filed them. Unless noted, calls follow the shape of the dose curve; as a rule, active = well fitted curve in the direction sought with a large enough effect; inconclusive = small, poorly fitted or top-dose-only effect, or another doubt; inactive = no such curve, though single readings can be large; an effect the other way counts as inactive or inconclusive.
Key:
[1] = target: Tyrosine-protein kinase Yes (Homo sapiens) (UniProt P07947); assay: qHTS for small molecule inhibitors of Yes1 kinase: Primary Screen (AID 686947); also: nearly all actives have a fitted effect of over 60% in size; also: potency is read from the fitted curve at half-maximal effect
Outline: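 Yes1 (4 nM) preincubated 20 min with compound, then 60 min room-temperature reaction with 0.1 mM ATP and 0.3 mg/mL poly(E4Y) in pH 7.5 Tris, 10 mM MgCl2. ADP measured by ADP-Glo luminescence, normalised to enzyme/no-enzyme controls.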

[2] = qHTS for small molecule inhibitors of Yes1 kinase: Counter Assay (AID 686950);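 also: no kinase present so only ADP-Glo detection of a fixed ADP amount is tested; luminescence from ADP-Glo reporting ADP in a fixed ATP and ADP mixture; 0% = DMSO wells with ATP plus ADP and -100% = ATP-only wells without ADP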
Outline: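 Enzyme-free ADP-Glo interference check: compounds were preincubated 20 min in buffer, then an ATP/ADP mix (0.08 mM ATP, 0.02 mM ADP final) was added for 60 min at room temperature before two-step ADP-Glo luminescence detection.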

[3] = qHTS Assay for Identifying Gametocytocidal Compounds (AID 743244); also: potency is read from the fitted curve at half-maximal effect;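 as to max response: % is scaled to controls: 0 for no effect and ±100 for the full control effect; actives lower the fluorescent signal which means gametocytes are killed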; settings: P. falciparum 3D7 stage III-V gametocytes, alamarBlue, 72 h; max response: stronger effect = lower value
Outline: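 Stage III–V gametocytes of P. falciparum 3D7 were seeded at 20,000 cells/well onto pre-dispensed compounds. After 72 h, 37 °C, 5% CO2, alamarBlue was added for another 24 h.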

[4] = qHTS profiling for inhibitors of Plasmodium falciparum (3D7) proliferation (AID 743322; call rule not given here;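 also: infected erythrocytes exposed to compound for 72 h before lysis; 100% = DMSO vehicle wells and 0% = 0.29 µM artemisinin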); settings: P. falciparum 3D7 proliferation; at 28.7 µM (top of the series) unless noted
Outline: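 Erythrocytes infected with P. falciparum (0.3% parasitemia, 2.5% hematocrit) incubated with compounds 72 h at 37 C, 5% CO2. Lysis with saponin/Triton buffer containing SYBR Green I, overnight at room temperature in the dark; DNA fluorescence (485/535 nm) normalised to 0.29 uM artemisinin and DMSO.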

[5] = qHTS for compounds that reverse cellular toxicity of Amyloid beta (A-beta) peptide in yeast: LOPAC Validation Assay (AID 720559);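 also: plate controls were DMSO for no effect and equimolar ferric chloride plus clioquinol rescue for full effect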
Outline: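 Yeast expressing toxic A-beta grown with pinned compounds at 30 C for 48 hr. Growth measured as absorbance at 600 nm; data normalized to DMSO and to an equimolar FeCl3/clioquinol mixture as positive control.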

[6] = qHTS for Activators of Parkin Expression: LOPAC Validation Assay (NLuc Reporter) (AID 720572;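 also: 0% = DMSO and 100% = positive control compound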)
Outline: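 Neuronal line stably carrying a FLuc/NLuc coincidence reporter under the Parkin promoter, seeded 24 h, then dosed in 7-point series for 24 h at 37 C. NLuc luminescence read after FLuc; normalized to DMSO and positive control (100%).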

[7] = qHTS for Activators of Parkin Expression: LOPAC Validation Assay (FLuc Reporter) (AID 720573;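 also: 0% = DMSO and 100% = positive control compounds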)
Outline: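 Neuronal cell line stably expressing FLuc/NLuc coincidence reporter under the Parkin promoter, 1,500 cells/well, dosed 24 h after seeding in 7-point series for 24 h at 37 C. FLuc luminescence read; normalized to DMSO and positive control (100%).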

[8] = target: T1, Hexokinase-4 (Homo sapiens) + Glucokinase regulatory protein (Homo sapiens) (UniProt P35557+Q14397); assay: qHTS assay for inhibitors of recombinant human GCK-GKRP interaction: Diaphorase-coupled assay (AID 743205)
Outline: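 Compounds pre-incubated 20 min with substrate, then 10 nM GST-GCK with 10 nM FLAG-GKRP added. GCK activity coupled via G6PDH and diaphorase to resorufin (5 mM glucose, 0.4 mM ATP, 0.15 mM NADP+, pH 7.6), read kinetically over 30 minutes at Ex 525/Em 590 nm.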

[9] = target: T1, Hexokinase-4 (Homo sapiens) + Glucokinase regulatory protein (Homo sapiens); assay: qHTS assay for inhibitors of recombinant human GCK-GKRP interaction: ADP-Glo assay (AID 743206);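 also: plate controls were DMSO plus enzyme for no effect and no enzyme for full effect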
Outline: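 GST-GCK and FLAG-GKRP (15 nM each in the dispensed mix, with 2 uM S6P) react with 0.4 mM ATP and 5 mM glucose (final) in Hepes pH 7.6 for 60 min at room temperature. ADP is measured by ADP-Glo luminescence.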

[10] = target: T1, Hexokinase-4 (Homo sapiens) + Glucokinase regulatory protein (Homo sapiens); assay: qHTS assay for inhibitors of recombinant human GCK-GKRP interaction: HTRF assay (AID 743207);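 also: 0% = DMSO with GCK present and -100% = DMSO wells lacking GCK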
Outline: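 HTRF binding of 5 nM GST-GCK and 5 nM FLAG-GKRP with 2 uM S6P in pH 7.1 Hepes buffer (MgCl2, KCl, DTT, Tween 20, BSA). Anti-FLAG XL665 and anti-GST donor added, 60 min at room temperature; 665/615 nm read, normalized to with- and without-GCK controls.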

T1 sequence (P35557 whole entry, looked up): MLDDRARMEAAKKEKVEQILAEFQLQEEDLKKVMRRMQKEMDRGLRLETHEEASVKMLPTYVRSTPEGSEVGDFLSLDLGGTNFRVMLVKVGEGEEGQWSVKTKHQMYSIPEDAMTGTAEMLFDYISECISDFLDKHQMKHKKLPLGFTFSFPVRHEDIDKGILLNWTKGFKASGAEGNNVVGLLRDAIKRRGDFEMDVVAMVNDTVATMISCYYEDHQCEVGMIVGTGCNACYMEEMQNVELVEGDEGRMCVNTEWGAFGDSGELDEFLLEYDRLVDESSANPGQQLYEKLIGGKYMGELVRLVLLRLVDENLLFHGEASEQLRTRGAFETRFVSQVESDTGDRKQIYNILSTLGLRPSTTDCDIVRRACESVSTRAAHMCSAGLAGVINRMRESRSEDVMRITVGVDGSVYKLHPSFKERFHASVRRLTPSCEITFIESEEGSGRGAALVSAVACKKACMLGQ
T1 sequence (Q14397 whole entry, looked up): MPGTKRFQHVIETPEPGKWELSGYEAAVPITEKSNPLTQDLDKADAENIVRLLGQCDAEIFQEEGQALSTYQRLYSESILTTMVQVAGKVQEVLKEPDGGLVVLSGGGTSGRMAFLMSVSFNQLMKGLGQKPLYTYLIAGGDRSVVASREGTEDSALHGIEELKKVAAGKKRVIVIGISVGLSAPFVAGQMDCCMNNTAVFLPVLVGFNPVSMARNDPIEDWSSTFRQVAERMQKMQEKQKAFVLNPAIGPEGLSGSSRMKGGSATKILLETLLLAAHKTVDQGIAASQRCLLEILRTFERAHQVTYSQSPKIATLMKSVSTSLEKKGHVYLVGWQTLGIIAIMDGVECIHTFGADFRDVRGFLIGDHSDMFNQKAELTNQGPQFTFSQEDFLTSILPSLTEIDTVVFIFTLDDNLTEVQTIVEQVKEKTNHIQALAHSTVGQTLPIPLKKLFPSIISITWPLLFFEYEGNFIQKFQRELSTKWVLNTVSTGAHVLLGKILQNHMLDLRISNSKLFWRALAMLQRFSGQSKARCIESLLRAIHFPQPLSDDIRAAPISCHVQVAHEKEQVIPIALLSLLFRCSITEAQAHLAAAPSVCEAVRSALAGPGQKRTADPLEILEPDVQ
Chain of Tyrosine-protein kinase Yes (Homo sapiens) (P07947 whole entry, looked up): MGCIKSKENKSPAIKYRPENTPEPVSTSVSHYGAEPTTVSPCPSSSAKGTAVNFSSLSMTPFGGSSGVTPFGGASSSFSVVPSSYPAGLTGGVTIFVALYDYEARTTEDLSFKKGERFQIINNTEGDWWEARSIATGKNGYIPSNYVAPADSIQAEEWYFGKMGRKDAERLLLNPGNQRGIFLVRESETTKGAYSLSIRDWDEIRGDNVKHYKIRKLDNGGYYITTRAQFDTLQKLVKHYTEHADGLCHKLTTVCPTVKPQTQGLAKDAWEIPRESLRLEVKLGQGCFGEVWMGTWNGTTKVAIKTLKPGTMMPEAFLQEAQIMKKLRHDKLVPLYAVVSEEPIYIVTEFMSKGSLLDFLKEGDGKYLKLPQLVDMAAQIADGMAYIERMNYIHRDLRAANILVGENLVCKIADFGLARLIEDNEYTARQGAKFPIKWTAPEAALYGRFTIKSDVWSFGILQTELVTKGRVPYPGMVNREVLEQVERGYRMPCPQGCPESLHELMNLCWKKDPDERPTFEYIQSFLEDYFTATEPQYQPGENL

SMILES: CCc1cc(-c2n[nH]c(C)c2-c2ccc3c(c2)OCCO3)c(O)cc1O
- Potency [1]: 4340 nM (active)
- outcome [2]: inactive
- max response [3]: -4.02% (inactive)
- remaining parasite growth % (stronger effect = lower value) [4]: 99.3%

SMILES: CN(C)CCN(Cc1ccc(Cl)cc1)c1ccccn1
- max response [3]: 18.2% (inactive)

SMILES: O=C(O)Cc1cccc(OCCCN(Cc2cccc(C(F)(F)F)c2Cl)CC(c2ccccc2)c2ccccc2)c1
- outcome [2]: inactive
- max response [3]: 0.38% (inactive)

SMILES: CC(C)C[C@H](NC(=O)c1cc2ccccc2s1)C(=O)N1CCN(C(=O)[C@H](CO)NS(=O)(=O)c2ccc(Cl)cc2Cl)CC1
- Potency [1]: inactive
- outcome [2]: inactive
- max response [3]: 4.85% (inactive)
- remaining parasite growth % (stronger effect = lower value) [4]: 17.9%

SMILES: C=CCc1cccc(C=NNC(=O)CN2CCN(Cc3ccccc3)CC2)c1O
- outcome [5]: inactive
- outcome [6]: inactive
- outcome [7]: inactive
- outcome [8]: inactive
- outcome [9]: inactive
- outcome [10]: inactive

SMILES: CS(=O)(=O)c1ccc(C2=C(c3ccccc3)C(=O)OC2)cc1
- max response [3]: 3.44% (inactive)

SMILES: COc1cc2nccc(Oc3ccc(NC(=O)Nc4cc(C)on4)c(Cl)c3)c2cc1OC
- Potency [1]: 772 nM (active)
- outcome [2]: inactive
- max response [3]: 19.1% (inactive)
- remaining parasite growth % (stronger effect = lower value) [4]: 62.8%

SMILES: Cc1cccc(Nc2nc(N[C@@H]3CCCC[C@H]3N)ncc2C(N)=O)c1
- Potency [1]: 387 nM (active)
- outcome [2]: inactive
- Potency [3]: 9350 nM (active)
- remaining parasite growth % (stronger effect = lower value) [4]: 0.221%

SMILES: N#CC(c1ccc(Cl)cc1)c1c(Cl)cc(-n2ncc(=O)[nH]c2=O)cc1Cl (configuration not stated)
- max response [3]: -5.57% (inactive)

SMILES: CCN(CC)CCCCNc1nc2cc(Cl)c(Cl)cc2nc1-c1ccc(-c2cccs2)s1
- outcome [2]: inactive

SMILES: CC(C)(CO)[C@@H](O)C(=O)NCCC(=O)O
- max response [3]: -8.71% (inactive)

SMILES: CC1=C[C@@H]2[C@@H]([C@@H](O)C[C@@]3(C)[C@H]2C[C@@H](C)[C@]3(O)C(=O)CO)[C@@]2(C)Cc3cnn(-c4ccccc4)c3C=C12
- Potency [1]: inactive
- outcome [2]: inactive
- max response [3]: -28.3% (inactive)
- remaining parasite growth % (stronger effect = lower value) [4]: 0.407%

SMILES: N#Cc1c(N(CC(=O)O)CC(=O)O)sc(C(=O)O)c1CC(=O)O
- max response [3]: -8.64% (inactive)

SMILES: CN(C)CCOc1ccc(-c2nc(-c3ccc4c(c3)CCC4=NO)c(-c3ccncc3)[nH]2)cc1
- outcome [2]: inactive

SMILES: O=C(O)c1nc(=O)[nH]c(=O)[nH]1
- max response [3]: 15.4% (inactive)

SMILES: CN1CCN2c3ncccc3Cc3ccccc3C2C1 (configuration not stated)
- max response [3]: 6.21% (inactive)

Source: PubChem BioAssay (NCATS)
